Pin1 inhibitor: blocks the human prolyl isomerase Pin1; Q13526; Pin1 FP peptide displacement, HiFluor488, 10 min; Potency, µM (highest dose often 115 µM), for the others: at the highest dose activity, negative = inhibition, hits mostly inhibitors; 390,000 tested, 0.009% active; active = well fitted inhibition curve with a large enough effect in the polarisation, with a control signal flat, not every such curve was filed as active; inconclusive = small, poorly fitted or top-dose-only effect, or effect the other way, or a change in a side signal; inactive = no such curve, though single readings can be large or run the other way; the % refers to the polarisation; also: potency is read from the fitted curve at half-maximal effect
Target sequence (Q13526 whole entry, looked up): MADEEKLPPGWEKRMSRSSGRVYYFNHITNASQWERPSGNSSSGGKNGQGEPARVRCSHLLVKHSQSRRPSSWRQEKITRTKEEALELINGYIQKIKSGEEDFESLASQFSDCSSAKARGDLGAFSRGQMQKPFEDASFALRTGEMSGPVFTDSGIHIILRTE
PI5P4Ka inh: inhibitors of human PI5P4K alpha; max response, %; 330,000 tested, 1.2% active; PI5P4Kalpha enzyme, ADP-Glo luminescence, 60 min; active compounds read low; AID 652105; active = max response of -50% or lower; inconclusive = between -30% and -50%; inactive = -30% or higher; also: value at the top dose of about 77 µM
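Compounds were pin-transferred onto PI5P4Kalpha and substrate in HEPES pH 7.4 buffer with EGTA, CHAPS and 5% DMSO. ATP (5 microM final) started the reaction, which ran 60 minutes at room temperature before ADP-Glo detection.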
Tb PFK block: blocks T. brucei phosphofructokinase. 330,000 tested, 0.17% active. Potency, µM (doses to about 57.5 µM), inactives show at the highest dose activity, negative = inhibition, hits mostly inhibitors. AID 485367. O15648. T. brucei PFK, ADP-Glo luminescence;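 also: potency is read from the fitted curve at half-maximal effect; 0% = uninhibited 1x PFK enzyme wells and -100% = no-enzyme wells; nearly all actives have a fitted effect of over 60% in size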
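Compounds were pin-transferred as a titration series up to 57 uM into substrate buffer (0.5 mM F6P, 0.1 mM ATP, pH 8.0), then 1.25 nM PFK was added and reactions ran 45 min before ADP-Glo detection.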
PI4K2A block: PI4K2A (human) kinase inhibition. Q9BTU6. activity change, negative = inhibition, % at 76.9 µM. purified PI4K2A, ADP-Glo luminescence, 1 h; active compounds read low. 420,000 tested, 0.13% active; in the data active = activity change below about -50%; inconclusive = mostly about -30% to -49%;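 also: -100% = wells without enzyme as full effect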
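ADP-Glo luminescence measured ADP generated by PI4K2A enzyme (4 ug/mL before mixing) with 1.2 mM PI substrate (pre-mix) and 300 microM ATP (pre-mix). Tris pH7.5 buffer with MgCl2, Triton X-100; 1 h reaction at ambient temperature.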
Tb PGK inh: inhibitors of T. brucei phosphoglycerate kinase | 380,000 tested, 0.043% active | Potency, µM (doses to about 57.5 µM), inactives show top-dose activity change, negative = inhibition, most hits filed as inhibitors | AID 602233 | P07378 | PGK/GAPDH coupled, Kinase-Glo luminescence, 60 min; also: potency is read from the fitted curve at half-maximal effect; nearly all actives have a fitted effect of over 60% in size
Target sequence (P07378 whole entry, looked up): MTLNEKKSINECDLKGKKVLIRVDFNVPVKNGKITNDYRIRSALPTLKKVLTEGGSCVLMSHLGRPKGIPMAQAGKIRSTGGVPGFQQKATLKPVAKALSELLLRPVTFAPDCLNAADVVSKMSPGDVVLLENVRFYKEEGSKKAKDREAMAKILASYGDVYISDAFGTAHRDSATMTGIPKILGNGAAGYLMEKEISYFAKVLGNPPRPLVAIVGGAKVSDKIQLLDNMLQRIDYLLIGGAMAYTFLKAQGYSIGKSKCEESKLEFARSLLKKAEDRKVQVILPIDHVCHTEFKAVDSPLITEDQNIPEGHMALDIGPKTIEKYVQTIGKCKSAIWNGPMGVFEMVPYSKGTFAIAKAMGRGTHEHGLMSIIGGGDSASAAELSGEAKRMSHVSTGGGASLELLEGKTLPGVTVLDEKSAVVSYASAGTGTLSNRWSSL
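Luminescent ATP detection (Kinase-Glo Plus) follows a 60-minute room-temperature incubation, with wells lacking PGK as controls. Buffer: 100 mM TEA (pH 7.6), 5 mM MgCl2, 0.01% Tween-20. Coupling enzyme GAPDH (100 nM final) supplies unstable 1,3-BPG in-well.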
Numbers without * were called inactive; i = inactive; ? = inconclusive; · = not tested or not shown; + = active, no number; ! = not confirmed by another sample. This is one part of a sample in which hits are shown more often than they occur. Unless noted, calls follow the shape of the dose curve; as a rule, active = well fitted curve in the direction sought with a large enough effect; inconclusive = small, poorly fitted or top-dose-only effect, or another doubt; inactive = no such curve, though single readings can be large; an effect the other way counts as inactive or inconclusive. Unless noted, % is scaled to controls: 0 for no effect and ±100 for the full control effect.

SMILES	Pin1 inhibitor	PI5P4Ka inh	Tb PFK block	PI4K2A block	Tb PGK inh
C/C(=N\NC(=O)c1cc(O)ccc1O)c1cccc(NC(=O)c2ccc(Cl)cc2)c1	?	-82.0*	-11.8%	-5.8	-6.4%
Cc1cc2c(s1)c1cnn(Cc3ccc4ccccc4c3)c(=O)c1n2C	-3.1%	·	·	·	·
[Cl][In]([Cl])[Cl]	·	·	·	+	·
O=C(O)Cn1cc(/C=N/NC(=O)c2cc3cc(Br)ccc3o2)c2ccccc21	1.0%	-74.8*	-9.2%	1.9	-3.5%
CCOC(=O)c1cnc(SSc2ncc(C(=O)OCC)c(N)n2)nc1N	-6.6%	-70.9*	?	-7.9	3.4%
Nc1n[nH]c(=S)n1-c1ccc(Cl)cc1	3.2%	-54.2*	-15.1%	-3.9	-6.9%
O=C(CN1CCc2onc(-c3cccc(-n4cc(CO)nn4)c3)c2C1=O)N1CCOCC1	·	·	·	-0.9	·
O=C(CSc1nnnn1-c1ccccc1)NC(=O)NCc1ccco1	?	-60.5*	-7.6%	-8.5	-3.4%
Cn1c(CCCNC(=O)c2ccco2)nc2ccccc21	-3.9%	-70.2*	·	1.0	i
C=CCn1c(SCc2ccc(Br)cc2F)nc2cc(C(=O)O)ccc2c1=O	-7.6%	-60.5*	18.3%	-4.8	-15.7%
O=C(O)c1ccc2c(c1Nc1ccccc1)C(=O)c1ccccc1C2=O	-4.4%	-54.1*	-1.5%	-6.2	?
NC(=O)CC(NSc1ccccc1[N+](=O)[O-])C(=O)O (stereo not drawn)	?	-57.1*	1.2%	-8.2	7.7%
CC1=C(C#N)C(=O)N(C2CCS(=O)(=O)C2)C(=O)/C1=C\c1ccco1 (stereo not drawn)	·	·	15.1µM*	·	·
Cc1ccc(C2=NOC(C)(c3nnc(-c4ccncc4)o3)C2)cc1 (stereo not drawn)	0.0%	-3.2	·	-0.7	2.2%
N#Cc1c(NC(=O)c2ccc(Br)o2)n(-c2ccccc2)c2nc3ccccc3nc12	6.7%	-10.5	2.0%	-51.6*	-6.0%
O=C(CNC(=O)C1CCCC1)OC(C(=O)Nc1cc(C(F)(F)F)ccc1Cl)c1ccccc1 (stereo not drawn)	0.1%	·	·	·	·
C#CCOCCOCCOCCNc1nc(N2CCN(C(=O)C(Cc3cc4ccccc4[nH]3)n3cc(C(N)Cc4ccc(O)cc4)nn3)CC2)nc(N2CCN(C(=O)C(Cc3cc4ccccc4[nH]3)n3cc(C(N)Cc4ccc(O)cc4)nn3)CC2)n1 (stereo not drawn)	29.5%	-91.6*	9.6%	-3.7	-7.5%
O=S(=O)(c1ccccc1)N1CCN(c2nc(-c3ccc(Br)cc3)cs2)CC1	-4.4%	·	·	·	·
COc1ccc2nc3cccc(OC)c3nc2c1	-26.8%	-6.5	?	-8.3	-12.3%
Cc1cc(C)n2c(SCC(O)=C(C#N)c3nc4ccccc4[nH]3)nnc2n1	?	-73.5*	·	-16.3	2.9%
O=C1C=CC(=O)c2c(O)c(N3CCN(CCOCCO)CC3)c(Br)c(O)c21	?	-54.7*	·	-59.7*	?
COc1ccc(C2Nc3ccccc3C(=O)N2Cc2ccccc2)cc1COc1ccc(C)cc1 (stereo not drawn)	8.3%	·	·	·	·
N[C@@H](Cc1cc(I)c(Oc2cc(I)c(O)c(I)c2)c(I)c1)C(=O)O	?	-61.8*	·	-7.5	-0.1%
COc1cc(/C=C2/SC(=Nc3ccc(O)cc3)NC2=O)ccc1O	179.3%	-89.5*	-1.3%	-1.9	-11.7%
Cc1cc(NS(=O)(=O)c2ccc(NC(=O)CSc3nc4sc(C(=O)O)c(C)c4c(=O)[nH]3)cc2)no1	1.6%	-81.3*	18.1%	-3.9	-11.9%
SMILES	Pin1 inhibitor	PI5P4Ka inh	Tb PFK block	PI4K2A block	Tb PGK inh
C=CCOC(=O)c1[nH]c2c(c1C)C(=O)CC(c1ccco1)C2 (stereo not drawn)	?	-60.5*	?	-8.6	-17.3%
Cc1c(Cl)ccc2c1NC(=O)[C@]21[C@@H]2C(=O)N(Cc3ccccc3)C(=O)[C@@H]2[C@@H]2CCCN21	23.0%	?	2.8%	-2.9	-3.8%
O=C(Cc1ccc([N+](=O)[O-])cc1)N/N=C/c1ccc([N+](=O)[O-])o1	0.1%	-19.3	?	-2.0	0.0%
C/C(N)=C(/C#N)C(=O)COC(=O)C1Cc2ccccc2CN1S(C)(=O)=O (stereo not drawn)	?	-59.4*!	-15.5%	9.4	-1.8%
Nc1ccccc1OC1=NS(=O)(=O)c2ccccc21	-8.2%	·	·	·	·
C#CCOCCOCCOCCNc1nc(N2CCN(C(=O)CCCCCCCCCCNC(=O)[C@H](CCCCN)n3cc(CCCC(=O)O)nn3)CC2)nc(N2CCN(C(=O)CCCCCCCCCCNC(=O)[C@H](CCCN=C(N)N)n3cc(C[C@@H](C)CC)nn3)CC2)n1	21.8%	?	-11.7%	-4.1	i
NC(=O)COC(=O)c1cccc(S(=O)(=O)N2CCN(c3ccccc3)CC2)c1	-2.6%	-2.1	2.3%	-3.2	-3.1%
COc1ccc(OC)c(C2Nc3c(Cl)ccc(C(=O)O)c3C3C=CCC32)c1 (stereo not drawn)	?	-8.3	-0.9%	1.8	-3.8%
CN(C)/C=C/c1c([N+](=O)[O-])c2ccc(O)cc2n1-c1ccccc1	4.7%	-58.9*	-3.1%	-4.3	-10.0%
CC(C)CC1C(C#N)=C(N)SC(N)=C1C#N	?	·	3.2%	3.8	-6.0%
Nc1c(C(=O)NCC2CCCO2)sc2nc3c(c(-c4ccco4)c12)CC/C3=C\c1ccco1 (stereo not drawn)	?	-100.4*	-23.2%	-75.9*	?
O=C(CCn1nnc2ccccc21)Nc1nnc(COc2ccccc2F)s1	0.1%	-6.4	5.6%	14.8	-0.2%
COc1cc(/C=C2/C(=O)NN(c3cccc(C)c3)C2=O)cc([N+](=O)[O-])c1O	?	-62.4*	18.2%	-5.6	-15.5%
Cc1ccc(CNc2ncnc3ccc(-c4ccc5c(c4)OCO5)cc23)s1	11.1%	·	·	·	·
Cc1c(C#N)c(O)[nH]c(=O)c1N=Nc1ccc(Br)cc1C(=O)O	?	-58.6*	?	-5.8	-6.3%
Nc1nc2ncc(C(=O)c3cc(F)ccc3O)cc2s1	19.6%	-24.8	0.0%	2.5	0.4%
C[C@H]1[C@@H](OC(=O)NCCc2c[nH]c3ccccc23)CC[C@@]23CCCN2C(=O)CCC[C@@H]13	·	·	·	-1.8	·
N#CC1=C(N)SC(N)=C(C#N)C1Cc1ccccc1	?	-51.6*	-6.0%	-6.3	-10.4%
CCC(=O)Nc1ccc(C(=O)Cn2ncc(Cl)c(Cl)c2=O)cc1	?	-55.7*	0.0%	-15.4	-8.3%
CC(=O)Nc1ccc(S(=O)(=O)N2CCN(S(=O)(=O)c3c(F)cccc3F)CC2)cc1	34.1%	·	·	·	·

Screens as filed in PubChem.
